Our source for the growth values is PubChem BioAssay (NCI).

Compounds without any hit were thinned out: in the full panel of roughly 83,000, 20% have a hit.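 Values shown are percent growth following 48 h exposure of cells in 96-well plates to a single concentration of compound; below 10 was considered active.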 A number with no mark means an inactive call. The source made the active and inactive calls.

Among the test systems are HCT-15 colon; HT29 colon; SNB-75 CNS; SNB-19 CNS; U251 CNS; PC-3 prostate; SK-MEL-5 melanoma; UACC-62 melanoma; LOX IMVI melanoma; SK-MEL-28 melanoma.
Test in all cases: NCI-60 one-dose screen, 48 h (100 = growth as untreated, 0 = no growth, -100 = all killed)
Common to all, as to conditions: 10 µM unless noted

On to `Cc1ccc2c(n1)C[C@H](C(C)(C)O)CC[C@H]2C`, for which the growth in the test with HCT-15 colon was 99.4%; with HT29 colon, 107%; in the test on SNB-75 CNS it was 91.8%; in the test with SNB-19 CNS, 91.8%; in the test with U251 CNS, 94.4%; in the test with PC-3 prostate, 104%. Further, the growth was 98.9% with SK-MEL-5 melanoma, 94.4% in the test with UACC-62 melanoma, 101% in the test with LOX IMVI melanoma and 106% in the test on SK-MEL-28 melanoma.
On to `C[C@@H]1N=C(c2ccc(Cl)cc2Cl)Nc2nc3ccccn3c2C1=O`, for which the growth was 35.1% with HCT-15 colon; 7.68% (active) in the test with HT29 colon; 58.7% with SNB-75 CNS; 60.8% with SNB-19 CNS; 41.4% in the test on U251 CNS; 39.1% in the test with PC-3 prostate. Also, the growth in the test on SK-MEL-5 melanoma was 39.6%; with UACC-62 melanoma, 40.5%; in the test on SK-MEL-28 melanoma it was 60.7%.
On to `CCN1C(=O)N(CC)C2C1NN=c1s/c(=C\c3ccc([N+](=O)[O-])cc3)c(=O)n12` (configuration not stated), for which the growth with HCT-15 colon is 16.3%; in the test on HT29 colon it was 5.2% (active); with SNB-75 CNS, 0.315% (active); in the test on SNB-19 CNS it was 31.6%; in the test on U251 CNS, 20.8%; with PC-3 prostate, 32.6%. Besides, the growth is 27.6% in the test on SK-MEL-5 melanoma, 27.7% in the test on UACC-62 melanoma and 64.1% in the test on SK-MEL-28 melanoma.
As to `COc1ccc(-c2nc(SCCC(C)C)nc(N/N=C(/C)c3ccc(N)cc3)c2C#N)cc1`, the growth in the test with HCT-15 colon was 97.6%; with HT29 colon, 104%; with SNB-75 CNS, 81.4%; in the test with SNB-19 CNS it was 81.6%; with U251 CNS, 90.3%; in the test on PC-3 prostate, 96.5%. Also, the growth in the test on SK-MEL-5 melanoma is 99.5%; with UACC-62 melanoma, 87.5%; in the test with SK-MEL-28 melanoma it was 121%.
For `COc1ccc(S(=O)(=O)N(C)c2oc(-c3ccc(Cl)cc3)nc2C#N)cc1`, the growth is 44.3% in the test on HCT-15 colon; 65.9% in the test on HT29 colon; 65.1% in the test with SNB-75 CNS; 81% with SNB-19 CNS; 81.1% in the test with U251 CNS; 87.4% in the test on PC-3 prostate. Besides, the values for the growth with SK-MEL-5 melanoma, in the test with UACC-62 melanoma and with SK-MEL-28 melanoma were 86.1%, 59.1% and 84.4%, respectively.
For the compound `CN1CCN(CC(=O)N(C)c2ccc(N=C(c3ccccc3)c3c(O)[nH]c4ccc([N+](=O)[O-])cc34)cc2)CC1`, the growth with HCT-15 colon was 56.8%; with HT29 colon it was 22.7%; with SNB-75 CNS, 74.3%; in the test on SNB-19 CNS, 89.2%; in the test with U251 CNS it was 73.1%; in the test on PC-3 prostate it was 47.6%. For the same compound, the growth with SK-MEL-5 melanoma is 53%; with UACC-62 melanoma, 102%; in the test on SK-MEL-28 melanoma, 75.4%.
Regarding `Cc1ccc(Nc2cc(N)nc(N)n2)cc1`, the growth with HCT-15 colon was 104%; in the test on HT29 colon it was 103%; in the test on SNB-75 CNS, 84.2%; in the test with SNB-19 CNS it was 110%; in the test with U251 CNS it was 109%; in the test on PC-3 prostate it was 98%. Further, the growth with SK-MEL-5 melanoma is 98.2%; in the test on UACC-62 melanoma, 97.2%; in the test with SK-MEL-28 melanoma, 105%.
With `O=C(/C=C/c1ccco1)c1ccc(Nc2ccnc3cc(Cl)ccc23)cc1`, the growth in the test with HCT-15 colon was 59.7%; in the test on HT29 colon, 23.4%; in the test with SNB-75 CNS, 105%; with SNB-19 CNS it was 95.1%; in the test with U251 CNS it was 56.5%; in the test with PC-3 prostate, 80.5%. Moreover, the growth with SK-MEL-5 melanoma was 68.8%; with UACC-62 melanoma it was 108%; in the test on SK-MEL-28 melanoma, 103%.
For the compound `CN1CCN(Cn2nc(-c3cc(Cl)cc(Cl)c3Cl)oc2=S)CC1`, the growth with HCT-15 colon is 99.5%; in the test on HT29 colon, 102%; in the test on SNB-75 CNS, 80.9%; with SNB-19 CNS it was 95.4%; with U251 CNS, 97.5%; in the test with PC-3 prostate it was 92.1%. The results for the growth in the test on SK-MEL-5 melanoma, with UACC-62 melanoma and in the test with SK-MEL-28 melanoma were 101%, 99.7% and 110%, respectively.
Consider `Cc1ccccc1NC(=O)Cn1cc(CN2CCN(c3ccnc4cc(Cl)ccc34)CC2)nn1`, for which the growth was 98.5% in the test on HCT-15 colon; 105% in the test on HT29 colon; 85.8% in the test with SNB-75 CNS; 93.3% with SNB-19 CNS; 100% with U251 CNS; 81.4% with PC-3 prostate. Also, the values for the growth in the test with SK-MEL-5 melanoma, with UACC-62 melanoma and in the test with SK-MEL-28 melanoma were 91.2%, 84.3% and 100%, respectively.
Consider `CCN(CC)CCCC(Nc1c2ccc(Cl)cc2nc2ccc(OC)cc12)c1ccncc1` (configuration not stated), for which the growth in the test with HCT-15 colon is 54.8%; in the test on HT29 colon it was 43.7%; with SNB-75 CNS, 87%; in the test with SNB-19 CNS, 81%; in the test on U251 CNS it was 79.3%; with PC-3 prostate, 66.6%. In addition, the results for the growth with SK-MEL-5 melanoma, in the test on UACC-62 melanoma and in the test on SK-MEL-28 melanoma were 88.4%, 103% and 85.6%, respectively.
As to `O=C(CSc1nnc(-c2cc(-c3ccc(Cl)cc3)nc3ccccc23)n1-c1ccccc1)Nc1ccc(Cl)cc1`, the growth in the test with HCT-15 colon was 97%; in the test on HT29 colon it was 104%; in the test on SNB-75 CNS, 94.2%; in the test with SNB-19 CNS it was 94.5%; in the test on U251 CNS, 98.7%; in the test with PC-3 prostate, 80.3%. The growth with SK-MEL-5 melanoma is 101%; in the test on UACC-62 melanoma, 87.1%; with SK-MEL-28 melanoma, 103%.
Take `O=c1ccc2nc(-c3ccccc3)nn(-c3ccccn3)c-2c1`: the growth with HCT-15 colon was 33.9%; in the test on HT29 colon, -46.5% (active); in the test on SNB-75 CNS, 106%; with SNB-19 CNS it was 102%; in the test on U251 CNS, 94.4%; in the test with PC-3 prostate, 83.5%. Besides, the growth in the test on SK-MEL-5 melanoma is 76.6%; in the test with UACC-62 melanoma it was 93.4%; in the test on LOX IMVI melanoma, 49.6%; with SK-MEL-28 melanoma, 87.2%.
For `O=C(Nc1ccc(Cl)cc1)C1=NCCCCN1`, the growth is 55.4% in the test with HCT-15 colon; 89.6% with HT29 colon; 95.6% in the test on SNB-75 CNS; 101% in the test on SNB-19 CNS; 90.9% in the test with U251 CNS; 73% in the test with PC-3 prostate. Moreover, the growth with SK-MEL-5 melanoma was 93.6%; in the test with UACC-62 melanoma, 45.1%; in the test with LOX IMVI melanoma it was 30.5%; with SK-MEL-28 melanoma, 111%.
As for `COC12C=C/C(=C(/C(=O)OCc3ccccn3)C(=O)CCCCCCCCC3(OC)C=C/C(=C(/C(=O)OCc4ccccn4)C(=O)CCCCCCCC1)O3)O2`, the growth in the test with HCT-15 colon is -37.5% (active); with HT29 colon, 3.23% (active); with SNB-75 CNS, 1.28% (active); in the test on SNB-19 CNS, 12.5%; in the test with U251 CNS it was -25.6% (active); with PC-3 prostate it was -37.4% (active). In addition, the growth in the test on SK-MEL-5 melanoma was -83.3% (active); in the test on UACC-62 melanoma, -52.5% (active); in the test with SK-MEL-28 melanoma, -11.1% (active).
Turning to `CCOC(=O)CSc1nc2sc3c(c2c(=O)n1-c1ccccc1)CCCCC3`, the growth in the test on HCT-15 colon is 104%; in the test on HT29 colon, 102%; in the test on SNB-75 CNS it was 112%; in the test with SNB-19 CNS it was 89.2%; with U251 CNS it was 93.4%; in the test on PC-3 prostate, 109%. Besides, the growth in the test on SK-MEL-5 melanoma is 97.6%; in the test with UACC-62 melanoma it was 99.5%; in the test on SK-MEL-28 melanoma it was 112%.
Regarding `CCCn1cnc2c(c1=N)C(c1ccc(Cl)cc1)c1sc3c(F)cccc3c1O2` (configuration not stated), the growth was 40.9% in the test on HCT-15 colon; 20.8% in the test with HT29 colon; 90.2% with SNB-75 CNS; 87.5% in the test on SNB-19 CNS; 59.8% in the test on U251 CNS; 65.8% with PC-3 prostate. Besides, the growth with SK-MEL-5 melanoma was 63.7%; with UACC-62 melanoma, 85.4%; in the test with SK-MEL-28 melanoma, 80.1%.
With `CC1=C(C(=O)c2ccccc2)C(c2ccc3c(c2)OCO3)NC(=S)N1` (configuration not stated), the growth in the test on HCT-15 colon was 33.7%; in the test on HT29 colon, 18.5%; with SNB-75 CNS, -1.4% (active); with SNB-19 CNS it was 63.8%; in the test on U251 CNS, 37.5%; in the test on PC-3 prostate it was 61.5%. Also, the growth is 28.2% in the test with SK-MEL-5 melanoma, 51.6% with UACC-62 melanoma, 36.2% in the test on LOX IMVI melanoma and 70.9% in the test with SK-MEL-28 melanoma.
Regarding `CCOC(=O)/C(=C/c1ccc([N+](=O)[O-])cc1)C(=O)c1ccccc1`, the growth in the test with HCT-15 colon is -15.2% (active); with HT29 colon it was -23.7% (active); in the test on SNB-75 CNS, 47%; in the test with SNB-19 CNS, 51.5%; in the test on U251 CNS it was 26%; in the test with PC-3 prostate it was 5.94% (active). Also, the growth is 62.4% in the test on SK-MEL-5 melanoma, 19.7% with UACC-62 melanoma and -29.4% (active) with SK-MEL-28 melanoma.
Turning to `COc1cc(-c2c(-c3ccccc3)c[nH]c2C(=O)NCCCO)c(OC)c2c1OCO2`, the growth in the test on HCT-15 colon is 107%; with HT29 colon, 106%; in the test with SNB-75 CNS it was 92.9%; with SNB-19 CNS, 97.5%; in the test with U251 CNS, 104%; in the test with PC-3 prostate, 99.1%. Moreover, the results for the growth with SK-MEL-5 melanoma, in the test with UACC-62 melanoma and in the test on SK-MEL-28 melanoma were 99.1%, 93.7% and 107%, respectively.
Regarding `C=CCn1c(SCC(=O)Nc2ccc(C(=O)/C=C/c3ccc(Cl)cc3)cc2)nnc1-c1ccc(Cl)c(Cl)c1`, the growth in the test with HCT-15 colon is 78.8%; in the test with HT29 colon it was 71.6%; in the test with SNB-75 CNS, 73.9%; with SNB-19 CNS, 85.3%; in the test with U251 CNS, 81%; in the test on PC-3 prostate, 51.8%. For the same compound, the growth was 82.3% with SK-MEL-5 melanoma, 62.4% in the test with UACC-62 melanoma and 101% in the test with SK-MEL-28 melanoma.
Consider `O=C(CN1C(=O)c2ccccc2S1(=O)=O)Nc1nc(-c2cc3ccccc3oc2=O)cs1`, for which the growth was 108% in the test on HCT-15 colon; 103% in the test with HT29 colon; 97.3% in the test on SNB-75 CNS; 101% with SNB-19 CNS; 99.2% in the test with U251 CNS; 97.7% with PC-3 prostate. The growth with SK-MEL-5 melanoma was 99.1%; in the test with UACC-62 melanoma, 97.8%; in the test on SK-MEL-28 melanoma, 107%.
